From article PMC7862700, “An all-to-all approach to the identification of sequence-specific readers for epigenetic DNA modifications on cytosine”

How the values were obtained:
Assay in all cases: DAPPL (digital affinity profiling via proximity ligation, sequencing); 10 mM Tris-HCl pH 7.5, 50 mM NaCl, 1 mM DTT, 4% glycerol, room temperature, 30 min; GST-TFs on glutathione beads, 16-mer random dsDNA library, 0.1% formaldehyde crosslink after washing; high values mean tight binding
FLI1 = biological target: T1, FLI1 (Homo sapiens, UniProt Q01543 1-452); settings: protein: recombinant; tags: N-terminal GST; dsDNA, one strand shown
T1 sequence: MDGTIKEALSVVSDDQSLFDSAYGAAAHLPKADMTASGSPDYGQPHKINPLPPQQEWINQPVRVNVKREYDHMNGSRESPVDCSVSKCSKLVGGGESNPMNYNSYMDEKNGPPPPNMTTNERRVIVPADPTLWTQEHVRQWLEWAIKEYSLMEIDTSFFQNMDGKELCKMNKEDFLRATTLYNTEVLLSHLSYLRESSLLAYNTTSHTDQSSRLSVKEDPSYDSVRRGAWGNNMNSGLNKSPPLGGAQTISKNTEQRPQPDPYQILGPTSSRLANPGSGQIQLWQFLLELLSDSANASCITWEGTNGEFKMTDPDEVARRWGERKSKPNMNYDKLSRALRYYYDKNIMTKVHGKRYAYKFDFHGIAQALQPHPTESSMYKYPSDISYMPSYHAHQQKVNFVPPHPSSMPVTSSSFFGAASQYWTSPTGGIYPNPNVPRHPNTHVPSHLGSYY
Method in brief: (§1)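 The binding signal reported is, for every hexamer, its read frequency for a factor over its read frequency for the tag-only sample. Reads came from pools of yeast-expressed, GST-fused human transcription factors on glutathione beads, barcoded with DNA and mixed with that sample, which were incubated with 200 nmole of a random double-stranded 16-mer DNA library in Tris/NaCl/DTT/glycerol buffer at room temperature for 30 min. After washing, the pools were crosslinked with 0.1% formaldehyde, proximity-ligated with BsaI/T4 ligase for 1 h at 37 °C, PCR-amplified and sequenced on an Illumina NextSeq500.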

ELK1 = biological target: T2, ELK1 (Homo sapiens, UniProt P19419 1-428); settings: protein: recombinant; tags: N-terminal GST; dsDNA, one strand shown
T2 sequence: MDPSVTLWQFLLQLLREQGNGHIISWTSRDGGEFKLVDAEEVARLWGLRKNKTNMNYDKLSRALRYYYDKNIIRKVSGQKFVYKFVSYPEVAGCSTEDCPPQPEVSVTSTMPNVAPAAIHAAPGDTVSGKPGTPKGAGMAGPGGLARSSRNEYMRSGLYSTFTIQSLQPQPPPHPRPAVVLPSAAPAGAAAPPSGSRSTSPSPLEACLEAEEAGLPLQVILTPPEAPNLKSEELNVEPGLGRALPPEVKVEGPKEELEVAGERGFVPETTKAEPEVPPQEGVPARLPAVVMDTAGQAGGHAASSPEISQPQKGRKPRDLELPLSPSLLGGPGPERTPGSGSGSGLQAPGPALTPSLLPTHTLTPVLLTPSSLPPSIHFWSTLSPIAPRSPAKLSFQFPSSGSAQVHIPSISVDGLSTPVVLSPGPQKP
Method in brief: as §1

GABPA = biological target: T3, GABPA (Homo sapiens, UniProt Q06546 1-454); settings: protein: recombinant; tags: N-terminal GST; dsDNA, one strand shown
T3 sequence: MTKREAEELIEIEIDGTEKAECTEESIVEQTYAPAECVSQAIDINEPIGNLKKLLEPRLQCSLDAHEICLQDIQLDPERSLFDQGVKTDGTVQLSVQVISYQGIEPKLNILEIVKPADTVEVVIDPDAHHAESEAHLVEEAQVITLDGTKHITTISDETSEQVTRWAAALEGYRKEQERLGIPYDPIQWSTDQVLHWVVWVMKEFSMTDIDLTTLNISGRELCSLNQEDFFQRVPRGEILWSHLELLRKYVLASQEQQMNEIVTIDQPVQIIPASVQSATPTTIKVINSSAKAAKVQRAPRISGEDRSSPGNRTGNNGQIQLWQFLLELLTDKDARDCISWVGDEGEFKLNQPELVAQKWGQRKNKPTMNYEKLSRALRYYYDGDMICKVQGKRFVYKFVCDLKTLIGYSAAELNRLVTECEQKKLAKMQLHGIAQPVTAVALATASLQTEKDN
Method in brief: as §1

ERG = biological target: T4, ERG (Homo sapiens, UniProt P11308 1-479); settings: protein: recombinant; tags: N-terminal GST; dsDNA, one strand shown
T4 sequence: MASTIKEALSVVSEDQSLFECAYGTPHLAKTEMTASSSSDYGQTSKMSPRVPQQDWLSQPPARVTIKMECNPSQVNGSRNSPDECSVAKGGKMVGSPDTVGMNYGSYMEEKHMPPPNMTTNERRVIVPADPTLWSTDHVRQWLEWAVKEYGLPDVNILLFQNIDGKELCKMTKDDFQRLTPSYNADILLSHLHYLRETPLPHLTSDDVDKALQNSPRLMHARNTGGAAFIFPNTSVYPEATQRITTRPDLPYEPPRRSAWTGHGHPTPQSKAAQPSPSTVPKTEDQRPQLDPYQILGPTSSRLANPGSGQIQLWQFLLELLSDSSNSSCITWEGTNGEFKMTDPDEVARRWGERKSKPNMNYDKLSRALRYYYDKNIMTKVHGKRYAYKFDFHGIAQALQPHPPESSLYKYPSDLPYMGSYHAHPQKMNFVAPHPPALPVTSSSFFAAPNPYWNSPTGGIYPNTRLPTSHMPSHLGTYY
Method in brief: as §1

ELF1 = ELF1 (Homo sapiens, UniProt P32519 1-619); settings: protein: recombinant; tags: N-terminal GST; dsDNA, one strand shown
Chain of ELF1 (P32519 whole entry): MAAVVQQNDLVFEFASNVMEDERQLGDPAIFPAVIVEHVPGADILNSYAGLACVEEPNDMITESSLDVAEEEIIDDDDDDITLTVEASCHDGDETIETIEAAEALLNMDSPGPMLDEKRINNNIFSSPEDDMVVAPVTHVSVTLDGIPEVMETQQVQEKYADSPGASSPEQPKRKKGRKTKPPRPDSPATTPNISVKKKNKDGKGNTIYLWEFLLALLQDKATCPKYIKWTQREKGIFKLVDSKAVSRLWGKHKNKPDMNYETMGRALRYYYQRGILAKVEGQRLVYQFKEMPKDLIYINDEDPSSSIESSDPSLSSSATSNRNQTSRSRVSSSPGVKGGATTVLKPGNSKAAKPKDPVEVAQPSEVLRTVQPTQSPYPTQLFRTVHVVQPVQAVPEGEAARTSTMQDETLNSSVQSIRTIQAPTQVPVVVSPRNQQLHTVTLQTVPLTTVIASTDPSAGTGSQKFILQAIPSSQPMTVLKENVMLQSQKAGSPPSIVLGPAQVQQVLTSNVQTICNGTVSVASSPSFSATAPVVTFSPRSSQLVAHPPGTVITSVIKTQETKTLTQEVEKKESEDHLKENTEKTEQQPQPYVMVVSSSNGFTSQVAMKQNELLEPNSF
Method in brief: as §1

EHF = biological target: T5, EHF (Homo sapiens, UniProt Q9NZC4 1-300); settings: protein: recombinant; tags: N-terminal GST; dsDNA, one strand shown
T5 sequence: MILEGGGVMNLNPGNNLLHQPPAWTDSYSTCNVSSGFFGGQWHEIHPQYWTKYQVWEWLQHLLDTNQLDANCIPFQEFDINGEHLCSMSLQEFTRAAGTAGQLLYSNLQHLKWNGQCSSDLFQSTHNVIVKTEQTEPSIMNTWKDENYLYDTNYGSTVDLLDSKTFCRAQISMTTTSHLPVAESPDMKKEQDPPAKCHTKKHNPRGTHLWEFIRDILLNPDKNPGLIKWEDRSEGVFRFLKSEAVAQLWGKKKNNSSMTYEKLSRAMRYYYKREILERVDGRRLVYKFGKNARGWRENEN
Method in brief: as §1

SPI1 = SPI1 (Homo sapiens, UniProt P17947 1-270); settings: protein: recombinant; tags: N-terminal GST; dsDNA, one strand shown
Method in brief: as §1

SPIB = SPIB (Homo sapiens, UniProt Q01892 1-262); settings: protein: recombinant; tags: N-terminal GST; dsDNA, one strand shown
Chain of SPIB (Q01892 whole entry): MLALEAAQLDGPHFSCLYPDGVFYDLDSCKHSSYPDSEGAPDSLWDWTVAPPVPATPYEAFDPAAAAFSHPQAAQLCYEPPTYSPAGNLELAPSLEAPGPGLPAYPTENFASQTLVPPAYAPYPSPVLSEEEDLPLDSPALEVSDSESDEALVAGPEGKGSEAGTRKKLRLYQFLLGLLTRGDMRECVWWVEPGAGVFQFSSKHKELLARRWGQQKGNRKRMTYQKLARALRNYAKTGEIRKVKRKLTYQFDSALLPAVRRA
Method in brief: as §1

ELK3 = biological target: T6, ELK3 (Homo sapiens, UniProt P41970 1-407); settings: protein: recombinant; tags: N-terminal GST; dsDNA, one strand shown
T6 sequence: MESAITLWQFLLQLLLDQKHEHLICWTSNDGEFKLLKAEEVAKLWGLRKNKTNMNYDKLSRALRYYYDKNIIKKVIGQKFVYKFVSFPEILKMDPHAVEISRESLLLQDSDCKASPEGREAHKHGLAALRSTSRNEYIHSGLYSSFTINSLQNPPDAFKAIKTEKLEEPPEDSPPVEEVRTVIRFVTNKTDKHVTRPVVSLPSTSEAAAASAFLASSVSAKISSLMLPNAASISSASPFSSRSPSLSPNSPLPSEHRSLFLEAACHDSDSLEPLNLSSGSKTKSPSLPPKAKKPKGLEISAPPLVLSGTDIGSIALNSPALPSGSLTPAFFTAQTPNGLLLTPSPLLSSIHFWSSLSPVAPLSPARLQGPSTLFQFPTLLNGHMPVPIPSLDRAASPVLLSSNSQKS
Method in brief: as §1

FEV = biological target: T7, FEV (Homo sapiens, UniProt Q99581 1-238); settings: protein: recombinant; tags: N-terminal GST; dsDNA, one strand shown
T7 sequence: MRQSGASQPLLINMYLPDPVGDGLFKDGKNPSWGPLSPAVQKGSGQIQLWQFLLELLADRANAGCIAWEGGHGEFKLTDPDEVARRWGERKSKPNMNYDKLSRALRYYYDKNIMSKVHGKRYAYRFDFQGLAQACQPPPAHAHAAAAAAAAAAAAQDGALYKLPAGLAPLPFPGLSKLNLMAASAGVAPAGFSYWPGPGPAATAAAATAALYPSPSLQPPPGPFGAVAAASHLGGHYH
Method in brief: as §1

ETV5 = ETV5 (Homo sapiens, UniProt P41161 1-510); settings: protein: recombinant; tags: N-terminal GST; dsDNA, one strand shown
Chain of ETV5 (P41161 whole entry): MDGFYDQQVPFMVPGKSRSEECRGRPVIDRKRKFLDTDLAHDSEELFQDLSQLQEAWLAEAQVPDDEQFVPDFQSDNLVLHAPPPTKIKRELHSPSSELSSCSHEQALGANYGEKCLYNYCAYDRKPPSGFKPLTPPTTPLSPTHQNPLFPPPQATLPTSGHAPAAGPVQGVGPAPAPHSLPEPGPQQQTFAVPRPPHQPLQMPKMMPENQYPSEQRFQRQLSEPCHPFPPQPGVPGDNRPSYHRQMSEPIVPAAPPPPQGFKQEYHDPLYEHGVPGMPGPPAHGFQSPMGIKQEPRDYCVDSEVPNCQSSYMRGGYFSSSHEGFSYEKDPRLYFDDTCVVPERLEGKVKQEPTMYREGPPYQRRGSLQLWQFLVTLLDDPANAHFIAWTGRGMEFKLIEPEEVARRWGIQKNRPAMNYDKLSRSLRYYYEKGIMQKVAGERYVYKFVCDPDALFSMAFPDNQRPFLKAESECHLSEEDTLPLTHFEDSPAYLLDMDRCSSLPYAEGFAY
Method in brief: as §1

HSF1 = HSF1 (Homo sapiens, UniProt Q00613 1-529); settings: protein: recombinant; tags: N-terminal GST; chain copies: 3; dsDNA, one strand shown
Chain of HSF1 (Q00613 whole entry): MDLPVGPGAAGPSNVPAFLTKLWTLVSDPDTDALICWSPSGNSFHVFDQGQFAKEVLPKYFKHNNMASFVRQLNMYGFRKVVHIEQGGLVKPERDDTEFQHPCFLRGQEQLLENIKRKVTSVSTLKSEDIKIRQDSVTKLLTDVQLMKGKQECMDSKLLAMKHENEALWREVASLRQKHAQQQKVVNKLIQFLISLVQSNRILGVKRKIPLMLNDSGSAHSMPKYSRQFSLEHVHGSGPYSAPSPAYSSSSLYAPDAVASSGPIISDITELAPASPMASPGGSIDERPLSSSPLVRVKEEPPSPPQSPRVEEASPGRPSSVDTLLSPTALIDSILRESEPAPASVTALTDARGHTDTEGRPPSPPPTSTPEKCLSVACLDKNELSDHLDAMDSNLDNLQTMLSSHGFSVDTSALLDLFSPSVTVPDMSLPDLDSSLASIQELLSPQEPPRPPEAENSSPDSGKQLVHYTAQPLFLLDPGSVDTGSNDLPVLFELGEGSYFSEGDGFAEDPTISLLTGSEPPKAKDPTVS
Method in brief: as §1

SPIC = biological target: T8, SPIC (Homo sapiens, UniProt Q8N5J4 1-248); settings: protein: recombinant; tags: N-terminal GST; dsDNA, one strand shown
T8 sequence: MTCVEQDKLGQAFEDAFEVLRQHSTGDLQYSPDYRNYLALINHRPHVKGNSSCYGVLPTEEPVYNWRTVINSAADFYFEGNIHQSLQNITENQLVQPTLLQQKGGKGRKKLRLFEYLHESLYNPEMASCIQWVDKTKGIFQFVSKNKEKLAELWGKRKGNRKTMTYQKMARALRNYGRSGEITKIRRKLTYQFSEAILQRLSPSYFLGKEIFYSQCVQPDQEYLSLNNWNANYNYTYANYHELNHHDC
Method in brief: as §1

ELF4 = ELF4 (Homo sapiens, UniProt Q99607 1-663); settings: protein: recombinant; tags: N-terminal GST; dsDNA, one strand shown
Chain of ELF4 (Q99607 whole entry): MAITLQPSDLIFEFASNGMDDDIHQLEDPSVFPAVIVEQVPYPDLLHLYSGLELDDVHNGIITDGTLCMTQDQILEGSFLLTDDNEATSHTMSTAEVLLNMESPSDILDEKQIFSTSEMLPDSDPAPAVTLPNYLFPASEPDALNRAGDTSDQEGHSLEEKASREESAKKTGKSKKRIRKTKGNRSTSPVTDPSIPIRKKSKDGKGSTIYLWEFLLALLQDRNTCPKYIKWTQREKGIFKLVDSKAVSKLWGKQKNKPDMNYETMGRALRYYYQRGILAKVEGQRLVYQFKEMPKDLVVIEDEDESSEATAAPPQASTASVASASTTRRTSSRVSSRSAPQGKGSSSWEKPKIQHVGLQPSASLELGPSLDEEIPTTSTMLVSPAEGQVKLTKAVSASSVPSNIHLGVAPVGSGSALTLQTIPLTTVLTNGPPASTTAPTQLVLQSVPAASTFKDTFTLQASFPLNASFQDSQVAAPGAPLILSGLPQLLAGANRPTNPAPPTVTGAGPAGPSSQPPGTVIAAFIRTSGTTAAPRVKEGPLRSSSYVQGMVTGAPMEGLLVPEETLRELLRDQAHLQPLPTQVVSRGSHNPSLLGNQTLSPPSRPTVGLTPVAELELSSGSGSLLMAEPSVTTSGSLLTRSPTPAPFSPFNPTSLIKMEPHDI
Method in brief: as §1

ELK4 = biological target: T9, ELK4 (Homo sapiens, UniProt P28324-2 1-405); settings: protein: recombinant; tags: N-terminal GST; dsDNA, one strand shown
T9 sequence: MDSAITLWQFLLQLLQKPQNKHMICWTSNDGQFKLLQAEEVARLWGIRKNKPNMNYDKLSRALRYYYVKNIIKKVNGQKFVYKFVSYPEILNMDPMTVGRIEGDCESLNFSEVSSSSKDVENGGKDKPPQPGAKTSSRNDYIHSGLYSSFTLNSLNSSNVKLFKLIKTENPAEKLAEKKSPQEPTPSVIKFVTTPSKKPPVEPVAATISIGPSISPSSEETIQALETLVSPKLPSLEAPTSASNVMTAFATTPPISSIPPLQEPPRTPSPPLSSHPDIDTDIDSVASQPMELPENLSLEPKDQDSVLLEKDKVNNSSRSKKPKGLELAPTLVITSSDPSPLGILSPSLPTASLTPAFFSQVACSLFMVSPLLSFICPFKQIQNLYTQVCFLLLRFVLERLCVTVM
Method in brief: as §1

ETV2 = biological target: T10, ETV2 (Homo sapiens, UniProt O00321 1-342); settings: protein: recombinant; tags: N-terminal GST; dsDNA, one strand shown
T10 sequence: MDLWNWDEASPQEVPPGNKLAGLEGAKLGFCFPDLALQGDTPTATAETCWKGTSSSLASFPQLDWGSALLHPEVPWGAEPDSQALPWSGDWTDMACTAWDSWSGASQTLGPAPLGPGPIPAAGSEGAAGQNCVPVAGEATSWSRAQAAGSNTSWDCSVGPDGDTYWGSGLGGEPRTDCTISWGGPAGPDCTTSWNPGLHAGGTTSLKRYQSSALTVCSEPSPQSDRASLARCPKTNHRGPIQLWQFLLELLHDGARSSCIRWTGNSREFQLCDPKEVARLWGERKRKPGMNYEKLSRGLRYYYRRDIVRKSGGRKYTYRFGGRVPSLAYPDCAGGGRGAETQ
Method in brief: as §1

CRX = CRX (Homo sapiens, UniProt O43186 1-299); settings: protein: recombinant; tags: N-terminal GST; dsDNA, one strand shown
Chain of CRX (O43186 whole entry): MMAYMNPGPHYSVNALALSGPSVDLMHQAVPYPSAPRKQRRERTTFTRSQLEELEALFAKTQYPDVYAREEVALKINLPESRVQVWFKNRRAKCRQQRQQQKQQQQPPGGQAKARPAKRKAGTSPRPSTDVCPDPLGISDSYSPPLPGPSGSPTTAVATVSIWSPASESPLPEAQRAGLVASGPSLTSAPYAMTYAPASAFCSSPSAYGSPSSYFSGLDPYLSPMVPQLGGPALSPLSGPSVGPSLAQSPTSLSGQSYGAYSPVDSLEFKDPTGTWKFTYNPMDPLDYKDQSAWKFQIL
Method in brief: as §1

ETV1 = ETV1 (Homo sapiens, UniProt P50549 1-477); settings: protein: recombinant; tags: N-terminal GST; dsDNA, one strand shown
Chain of ETV1 (P50549 whole entry): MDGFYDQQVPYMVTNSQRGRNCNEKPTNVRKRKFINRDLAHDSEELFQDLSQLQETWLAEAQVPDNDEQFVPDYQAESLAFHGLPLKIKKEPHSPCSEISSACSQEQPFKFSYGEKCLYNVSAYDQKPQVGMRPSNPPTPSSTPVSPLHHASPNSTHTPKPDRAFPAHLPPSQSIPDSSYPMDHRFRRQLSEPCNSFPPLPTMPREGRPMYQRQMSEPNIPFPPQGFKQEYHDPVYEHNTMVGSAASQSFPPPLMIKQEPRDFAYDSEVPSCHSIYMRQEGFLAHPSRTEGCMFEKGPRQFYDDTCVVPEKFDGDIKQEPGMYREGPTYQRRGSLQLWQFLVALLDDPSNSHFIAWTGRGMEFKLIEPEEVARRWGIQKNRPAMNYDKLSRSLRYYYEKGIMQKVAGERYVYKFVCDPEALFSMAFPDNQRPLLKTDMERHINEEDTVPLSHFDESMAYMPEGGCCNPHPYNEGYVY
Method in brief: as §1

## CGATAA
FLI1
  binding signal: 1.12 fold enrichment (6-mer frequency, TF over GST control)
ELK1
  binding signal: 1.02 fold enrichment (6-mer frequency, TF over GST control)
GABPA
  binding signal: 1.06 fold enrichment (6-mer frequency, TF over GST control)
ERG
  binding signal: 1.09 fold enrichment (6-mer frequency, TF over GST control)
ELF1
  binding signal: 1.08 fold enrichment (6-mer frequency, TF over GST control)
EHF
  binding signal: 1.03 fold enrichment (6-mer frequency, TF over GST control)
SPI1
  binding signal: 1.08 fold enrichment (6-mer frequency, TF over GST control)
SPIB
  binding signal: 1.19 fold enrichment (6-mer frequency, TF over GST control)
ELK3
  binding signal: 1.2 fold enrichment (6-mer frequency, TF over GST control)
FEV
  binding signal: 1.02 fold enrichment (6-mer frequency, TF over GST control)
ETV5
  binding signal: 1.04 fold enrichment (6-mer frequency, TF over GST control)
HSF1
  binding signal: 1.51 fold enrichment (6-mer frequency, TF over GST control)
SPIC
  binding signal: 1.12 fold enrichment (6-mer frequency, TF over GST control)
ELF4
  binding signal: 1.16 fold enrichment (6-mer frequency, TF over GST control)
ELK4
  binding signal: 1.1 fold enrichment (6-mer frequency, TF over GST control)
ETV2
  binding signal: 1.19 fold enrichment (6-mer frequency, TF over GST control)
CRX
  binding signal: 1.75 fold enrichment (6-mer frequency, TF over GST control)
ETV1
  binding signal: 1.09 fold enrichment (6-mer frequency, TF over GST control)
